Laboratory results published in PubChem BioAssay.
Calls of active or inactive are those of the source. Unless noted, no rule for the calls is given here.

Legend:
[1] = system: XIP peptide (Xip251-270) binding; assay: small-molecule binders of XIP peptide, primary screen, biochemical, small-molecule microarray, fluorescence 635/667 nm, 0.1 µg/mL protein (AID 1182); settings: fluorescent protein binding, 635 nm, higher = more signal, called active from +8 up or from −8 down
[2] = system: XIP peptide (Xip251-270); assay: small-molecule binders of XIP peptide, primary screen, biochemical, small-molecule microarray, fluorescence 635/667 nm, 0.5 µg/mL protein (AID 1183); settings: small-molecule microarray binding, fluorescence 635 nm; higher = more signal
[3] = Plasmodium falciparum growth inhibition, primary screen, strain 3D7, DAPI fluorescence, 100 nL (AID 1184);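 also: parasites grown inside human red blood cells in medium with human serum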; settings: P. falciparum 3D7 growth, 3 d, higher = more signal
[4] = biological target: Homeobox protein Hox-A13 (Mus musculus) (UniProt Q62424); assay: inhibitors of HoxA13-DNA binding, primary screen, biochemical, fluorescence polarization, labeled oligonucleotide (AID 1185); settings: 15 min, higher = more signal, called active from +8 up or from −8 down
[5] = inhibitors of hydroxyurea-induced Chk1 phosphorylation, primary screen, imaging, HeLa, phospho-Chk1 antibody, percent positive cells (AID 1186); settings: hydroxyurea-induced phospho-Chk1 immunofluorescence imaging, higher = more signal
[6] = inhibitors of hydroxyurea-induced Chk1 phosphorylation, primary screen, imaging, HeLa, phospho-Chk1 nuclear intensity (AID 1187); settings: hydroxyurea-induced phospho-Chk1 immunofluorescence imaging, higher = more signal

Homeobox protein Hox-A13 (Mus musculus), sequence (Q62424 whole entry, looked up): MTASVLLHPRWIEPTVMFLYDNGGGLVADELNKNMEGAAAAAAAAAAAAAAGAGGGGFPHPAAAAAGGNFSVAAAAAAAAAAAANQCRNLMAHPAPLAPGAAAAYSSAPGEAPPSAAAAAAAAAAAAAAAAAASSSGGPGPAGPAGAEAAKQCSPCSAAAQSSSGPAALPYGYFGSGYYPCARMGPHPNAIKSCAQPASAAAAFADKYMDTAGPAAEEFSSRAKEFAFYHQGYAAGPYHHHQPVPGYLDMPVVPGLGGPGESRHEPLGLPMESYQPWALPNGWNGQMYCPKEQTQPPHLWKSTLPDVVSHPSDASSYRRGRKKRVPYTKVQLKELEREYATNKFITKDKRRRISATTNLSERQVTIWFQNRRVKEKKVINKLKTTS

Compound	composite z-score [1]	composite z-score [2]	z-score [3]	z-score [4]	z-score [5]	z-score [6]
C=CC[C@H](OC(=O)Nc1ccc(SC)cc1)c1ccc(O)c2ccccc12	1.07 (inactive)	0.728	-0.922	-1.35 (inactive)	-0.0114 (inactive)	0.142 (inactive)
CC(C)C(CO)N1C(=O)[C@@H]2C3C(=O)OCCC/C=C\[C@H]3OC23C=CCN(c2ccc4ccccc4c2)C(=O)[C@@H]13 (stereo partly specified)	0.0076 (inactive)	0.0118	0.674	-6.34 (inactive)	0.467 (inactive)	0.516 (inactive)
COc1ccc([C@H]2OC[C@@H]3C[C@H](Cc4ccccc4)C(=O)N32)cc1	-0.299 (inactive)	0.0713	0.877	-0.716 (inactive)	0.311 (inactive)	0.0211 (inactive)
CCCCC=C[C@@H](NC(=O)OCc1ccccc1Cl)c1ccccc1	-0.549 (inactive)	0.573	-1.37	2.14 (inactive)	0.663 (inactive)	-0.117 (inactive)
C[N+](C)(C)CCCCCCNC(=O)[C@@H]1C[C@@H]2C(=O)N3CCC[C@H]3C(=O)N2[C@@H]1c1ccc(O)cc1	0.45 (inactive)	0.723	0.0301	-1.82 (inactive)	-0.265 (inactive)	0.127 (inactive)
CC(C)[Si](C#CCCCC#N)(O[C@H](c1ccccc1)c1cn(Cc2ccccc2)nn1)C(C)C	0.206 (inactive)	0.391	0.559	-1.61 (inactive)	-0.727 (inactive)	-0.29 (inactive)
CC(C)[Si](C#C[Si](C(C)C)(C(C)C)C(C)C)(O[C@H](c1ccccc1)c1cn(Cc2ccccc2)nn1)C(C)C	-0.464 (inactive)	-0.0753	-0.122	0.371 (inactive)	-0.269 (inactive)	-0.216 (inactive)
CCCC[C@@H](O)C1=C(COc2ccccc2)C[C@H]2C(=O)N(Cc3ccccc3)C(=O)[C@H]2[C@H]1CO	-0.243 (inactive)	0.374	0.131	-7.37 (inactive)	-0.782 (inactive)	-0.513 (inactive)
CO[C@H]1O[C@H](CO)[C@@H](OC(=O)CCc2ccccc2)[C@@H]2OC(=O)[C@@H](Cc3ccccc3)C/C=C/C[C@H](Cc3ccccc3)C(=O)O[C@@H]12	-0.315 (inactive)	0.506	-0.655	-3.06 (inactive)	-0.682 (inactive)	-0.379 (inactive)
NC(=O)NCC#Cc1ccc2c(c1)[C@]1(C(=O)N2)[C@H](C(=O)N2CCN(c3ncccn3)CC2)[C@H]2C(=O)O[C@H](c3ccccc3)[C@H](c3ccccc3)N2[C@@H]1c1ccc(O)cc1	-0.0728 (inactive)	0.58	1.79	-1.83 (inactive)	0.161 (inactive)	0.359 (inactive)
C#CCN([C@@H](Cc1ccccc1)C(=O)OC)[C@@H](/C=C/C1CC1)[C@H](O)Cc1ccccc1	-0.0272 (inactive)	-0.194	-1.12	-6.42 (inactive)	-0.121 (inactive)	0.134 (inactive)
[N-]=[N+]=Nc1ccccc1C[C@]1(C(=O)NCCN2CCOCC2)COC(c2ccc(OCCCO)cc2)=N1	0.728 (inactive)	0.256	-1.06	-6.04 (inactive)	-0.566 (inactive)	-0.17 (inactive)
CCCCNC(=O)c1ccc(C#CC(C)(C)C)c(OC(C)=O)c1	0.0374 (inactive)	0.222	-1.74	-5.71 (inactive)	0.13 (inactive)	0.411 (inactive)
NC(=O)[C@@]1(Cc2ccccc2)COC(c2ccc(OCCCO)cc2)=N1	0.198 (inactive)	-0.959	0.0597	-2.25 (inactive)	0.279 (inactive)	0.382 (inactive)
CCOC(=O)C1=CC[C@@H](c2ccccc2F)N(S(=O)(=O)c2ccc(C)cc2)[C@H]1c1ccccc1	-0.0895 (inactive)	0.563	-2.02	1.41 (inactive)	0.0286 (inactive)	-0.82 (inactive)
CCCC=C(CCC)[C@@H](NC(=O)C(C)(C)C)c1ccc(C(=O)OC)cc1	0.158 (inactive)	-0.227	-1.47	-0.168 (inactive)	-0.75 (inactive)	-0.977 (inactive)
CCCC[C@@H]1C[C@H]1[C@@H](NC(=O)c1cccs1)c1ccccc1C(F)(F)F	0.269 (inactive)	0.305	-1.27	0.322 (inactive)	-0.0139 (inactive)	0.364 (inactive)
COC(=O)[C@@]1(Cc2ccc(F)cc2)[C@H]2c3cc(C(=O)N(C)C)n(Cc4ccc(OC(F)(F)F)cc4)c3C[C@H]2CN1C(=O)c1ccccc1	0.342 (inactive)	-0.133	0.595	-0.102 (inactive)	0.233 (inactive)	0.579 (inactive)

Compound	composite z-score [1]	composite z-score [2]	z-score [3]	z-score [4]	z-score [5]	z-score [6]
C=C[C@@H](OC)[C@H](OC(=O)Nc1ccc(OC)cc1)c1ccc(O)c(F)c1	0.65 (inactive)	0.741	-0.825	-2.8 (inactive)	-0.528 (inactive)	-1.17 (inactive)
COC(=O)C1(CC(C)C)C=C2C(=C(c3ccccc3)C(=O)C2C)CN1 (stereo unspecified)	-0.213 (inactive)	0.758	-0.104	-7.47 (inactive)	-0.563 (inactive)	-1.13 (inactive)
COCCCNC(=O)[C@@]1(Sc2ccc(C)cc2)CC(=O)N(C2Cc3ccccc3C2)[C@@H]1c1ccc(CO)cc1	0.33 (inactive)	0.446	-1.52	-3.56 (inactive)	-0.0691 (inactive)	0.0579 (inactive)
COc1ccc(CCNC(=O)[C@@]2(Cc3ccccc3I)c3ccccc3C(=O)N(C3CCCCC3)[C@H]2c2ccc(CO)cc2)cc1	0.898 (inactive)	0.372	-2.22	-2.56 (inactive)	-0.312 (inactive)	-0.543 (inactive)
C=CC[C@@H](OC(=O)Nc1ccc(SC)cc1)c1ccc(O)c(F)c1	0.452 (inactive)	0.257	-0.671	-1.19 (inactive)	-0.12 (inactive)	0.539 (inactive)
COc1ccc([Si](C)(C)[C@@H]2[C@@H](CCO)O[C@]3(C(=O)N(Cc4ccccc4)c4ccc(N5C(=O)c6cccc7cccc5c67)cc43)[C@H]2C)cc1	0.533 (inactive)	0.541	-2.76	-0.268 (inactive)	-0.991 (inactive)	-0.379 (inactive)
C=CCNC(=O)[C@@H]1[C@H]2C(=O)O[C@H](c3ccccc3)[C@H](c3ccccc3)N2[C@H](c2ccccc2OCCO)[C@@]12C(=O)Nc1ccc(C#CCC(C(=O)OC)C(=O)OC)cc12	1.56 (inactive)	0.343	-2.1	-3.02 (inactive)	0.0648 (inactive)	-0.246 (inactive)
C=CCNC(=O)[C@@H]1[C@H]2C(=O)O[C@H](c3ccccc3)[C@H](c3ccccc3)N2[C@H](c2ccc(O)cc2)[C@@]12C(=O)N(C(=O)OCCOC)c1ccc(C#CC3=CCCCC3)cc12	0.423 (inactive)	0.672	0.608	-0.465 (inactive)	-0.472 (inactive)	-1.01 (inactive)
COC(=O)C1=CC(CCCO)=CC(c2ccc(CN3CCCC3)cc2)N(Cc2cccc(OC(F)(F)F)c2)C=C1C(=O)OC (stereo unspecified)	1.68 (inactive)	0.677	-2.09	-5.07 (inactive)	-0.268 (inactive)	-0.184 (inactive)
O=C1CS(=O)(=O)C(c2cccc([N+](=O)[O-])c2)N1c1ccccc1 (stereo unspecified)	0.784 (inactive)	0.263	0.66	0.011 (inactive)	-0.346 (inactive)	-0.291 (inactive)
[N-]=[N+]=Nc1ccccc1C[C@@]1(C(=O)NCCN2CCOCC2)N=C(c2ccc(OCCCO)cc2)O[C@@H]1c1ccccc1N=[N+]=[N-]	0.361 (inactive)	0.846	-2.49	-5.26 (inactive)	-0.303 (inactive)	-0.523 (inactive)
CC(=O)NCCCC[C@@H]1NC(=O)[C@@H]2C[C@H](C(=O)NCCCCCN)[C@H](c3cccc(OCCO)c3)N2C1=O	0.845 (inactive)	0.878	0.0297	-2.54 (inactive)	-1.16 (inactive)	-0.913 (inactive)
O=C1O[C@@H](c2ccccc2)[C@@H](c2ccccc2)N2[C@@H](c3ccc(OCCO)cc3)[C@]3(C(=O)Nc4ccc(C#CC5=CCCCC5)cc43)[C@@H](C(=O)NC[C@H](O)c3ccccc3)[C@H]12	0.127 (inactive)	0.693	-1.35	3.28 (inactive)	0.27 (inactive)	0.433 (inactive)
COc1cc(NN2C(C(O)c3ccco3)C=CC3C(=O)N(C)C(=O)C32)cc(OC)c1OC (stereo unspecified)	-0.0656 (inactive)	-0.423	-0.188	-3.41 (inactive)	0.476 (inactive)	0.18 (inactive)
CCOC(=O)C[C@H]1[C@H](OC(=O)Cc2ccc3c(c2)OCO3)[C@@H](NC(=O)c2ccc3ccccc3n2)c2cc(OCCCO)ccc2N1C(=O)c1ccccc1	0.269 (inactive)	0.256	-1.03	-2.41 (inactive)	-0.705 (inactive)	-0.277 (inactive)
NCCCCCNC(=O)[C@@H]1C[C@@H]2C(=O)N[C@@H](CCCCN)C(=O)N2[C@@H]1c1ccc(O)cc1	0.439 (inactive)	0.827	-1.56	1.23 (inactive)	-0.484 (inactive)	-0.497 (inactive)
C=CCC(OC(C)=O)[C@@H]1[C@@H](N(Cc2ccc(-c3cccc(C(F)(F)F)c3)o2)C(=O)Cc2ccc(OC)cc2)c2cc(OCCCO)ccc2N1C(=O)c1ccc(-c2ccccc2)cc1 (stereo partly specified)	0.169 (inactive)	-0.0425	-2.78	-1.67 (inactive)	0.152 (inactive)	0.463 (inactive)
CC(CO)N1C(=O)[C@]2(C)C3C(=O)OCCC/C=C\[C@H]3OC23C=CCN(c2ccc(Cl)cc2)C(=O)[C@@H]13 (stereo partly specified)	-0.356 (inactive)	0.725	0.416	-3.59 (inactive)	0.0747 (inactive)	0.651 (inactive)
